The values below come from PubChem BioAssay (NCATS).

Results filed as inconclusive are left out. The source made the active and inactive calls. Unless noted, calls follow the shape of the dose curve; as a rule, active = well fitted curve in the direction sought with a large enough effect; inconclusive = small, poorly fitted or top-dose-only effect, or another doubt; inactive = no such curve, though single readings can be large; an effect the other way counts as inactive or inconclusive.

The nature of assay [1]: qHTS for Activators of Parkin Expression: LOPAC Validation Assay (NLuc Reporter) (AID 720572;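 also: 0% = DMSO and 100% = positive control compound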). The method, boiled down: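 Neuronal line stably carrying a FLuc/NLuc coincidence reporter under the Parkin promoter, seeded 24 h, then dosed in 7-point series for 24 h at 37 C. NLuc luminescence read after FLuc; normalized to DMSO and positive control (100%).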
A general note: In qHTS, concentration-response curves come from the screen itself.

Assay [2] is described as follows: qHTS assay for small molecule agonists of the antioxidant response element (ARE) signaling pathway measured by Nrf2-dependant transcriptional activity - cell viability counter screen (AID 720653; active = well fitted curve in the direction sought with a large enough effect in the repeat runs; an effect the other way counts as inactive or inconclusive; also: % is scaled to controls: 0 for no effect and ±100 for the full control effect). The conditions noted are these: ARE-bla HepG2 viability, CellTiter-Glo ATP luminescence, 16 h; max response: stronger effect = lower value. The procedure, abridged: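 ARE-bla HepG2 cells (2,000/well) rested 5 hrs at 37C/5% CO2, then exposed to compounds in DMSO for 16 hrs. Viability was read in the same wells as intracellular ATP by luminescence, 30 min at room temperature after reagent addition.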

The target in assay [3] is T1, Hexokinase-4 (Homo sapiens) + Glucokinase regulatory protein (Homo sapiens) (UniProt P35557+Q14397). Description: qHTS assay for inhibitors of recombinant human GCK-GKRP interaction: ADP-Glo assay (AID 743206). Also: potency is read from the fitted curve at half-maximal effect. The method, boiled down:
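GST-GCK and FLAG-GKRP (15 nM each in the dispensed mix, with 2 uM S6P) react with 0.4 mM ATP and 5 mM glucose (final) in Hepes pH 7.6 for 60 min at room temperature. ADP is measured by ADP-Glo luminescence.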

A short description of assay [4]: qHTS assay for cell viability of the p53RE-bla HCT-116 cell line (AID 743292). Also: % is scaled to controls: 0 for no effect and ±100 for the full control effect; nearly all actives have a fitted effect of over 55% in size. The method, boiled down: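 Intracellular ATP of p53RE-bla HCT-116 cells measured by luciferase luminescence following 16 h compound incubation at 37 C; DMSO-only wells served as vehicle controls.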
Assay [5] can be described thus: qHTS assay for measurement of the activity of small molecule inhibitors on Zika virus induced Caspase-3 activity in human iPSC derived neural progenitor cells (hNPCs) (AID 1224857). Also: nearly all actives have a fitted effect of over 65% in size. Also: potency is read from the fitted curve at half-maximal effect. The procedure, abridged:
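After overnight (16–20 h) culture at 350 cells/well, hNPCs get compound, then ZIKV 2 FFU/cell one hour later. Six hours on, Caspase-Glo 3/7 is added and luminescence measured.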

A short description of assay [6]: qHTS assay for measurement of the activity of small molecule inhibitors on Zika virus induced Caspase-3 activity in human astrocytoma cells (AID 1224859). Also: potency is read from the fitted curve at half-maximal effect. The procedure, abridged: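 Inhibition of Zika-induced caspase-3/7 activity: SNB-19 cells, 1 h compound pretreatment, ZIKV 2 FFU/cell for 6 h at 37 C, Caspase-Glo luminescence read-out.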
A short description of assay [7]: qHTS for Activators of Parkin Expression: LOPAC Validation Assay (FLuc Reporter) (AID 720573;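 also: 0% = DMSO and 100% = positive control compounds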). The method, boiled down:
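FLuc luminescence read-out from a neuronal line expressing a Parkin-promoter-driven coincidence reporter. Cells treated 24 h at 37 C, 5% CO2 with compounds at 7 concentrations; signal increase normalized to DMSO and positive control.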

Assay [8] addresses T1, Hexokinase-4 (Homo sapiens) + Glucokinase regulatory protein (Homo sapiens). Description: qHTS assay for inhibitors of recombinant human GCK-GKRP interaction: Diaphorase-coupled assay (AID 743205). The procedure, abridged: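 Resorufin fluorescence (525/590 nm), read each minute over 30 min, reports GCK activity coupled via G6PDH and diaphorase. Reaction: 10 nM GST-GCK, 10 nM FLAG-GKRP, 5 mM glucose, 0.4 mM ATP, 0.15 mM NADP+, 0.1 mM resazurin.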

For assay [9] the target is unchanged. Description: qHTS assay for inhibitors of recombinant human GCK-GKRP interaction: HTRF assay (AID 743207).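 Also: 0% = DMSO with GCK present and -100% = DMSO wells lacking GCK.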 The method, boiled down:
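HTRF read-out (ex 320 nm; 615/665 nm emission) after 60 min RT equilibration of 5 nM GST-GCK, 5 nM FLAG-GKRP, 2 uM S6P, compound and anti-FLAG/anti-GST detection antibodies; signal normalized between DMSO wells with and without GCK.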

Assay [10] is described as follows: qHTS Assay for Identifying Gametocytocidal Compounds (AID 743244). Also: potency is read from the fitted curve at half-maximal effect.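 As to max response: % is scaled to controls: 0 for no effect and ±100 for the full control effect; actives lower the fluorescent signal which means gametocytes are killed.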 The following applies: P. falciparum 3D7 stage III-V gametocytes, alamarBlue, 72 h; max response: stronger effect = lower value. The procedure, abridged:
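Using 20,000 stage III–V 3D7 gametocytes per well, compounds were incubated 72 h under 37 °C/5% CO2. Viability was then assessed by 24 h alamarBlue reduction, measured fluorometrically at 525/598 nm.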

A short description of assay [11]: qHTS profiling of the MIPE4 collection as inhibitors of Plasmodium falciparum (3D7) proliferation (AID 743344; call rule not given here;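 also: scaled between DMSO vehicle wells and 0.29 µM artemisinin as full inhibition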). The following applies: P. falciparum 3D7 in erythrocytes, SYBR Green DNA fluorescence, 72 h; at 28.5 µM (top of the series). The procedure, abridged: (§1)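 Erythrocytes infected with P. falciparum (0.3% parasitemia, 2.5% hematocrit) incubated with compounds 72 h at 37 C, 5% CO2. Lysis with saponin/Triton buffer containing SYBR Green I, overnight at room temperature in the dark; DNA fluorescence (485/535 nm) normalised to 0.29 uM artemisinin and DMSO.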

Assay [12] can be described thus: qHTS profiling of the MIPE4 collection as inhibitors of Plasmodium falciparum (DD2) proliferation (AID 743345; call rule not given here). The conditions noted are these: P. falciparum Dd2 in erythrocytes, SYBR Green DNA, 72 h; at 28.5 µM (top of the series). The procedure, abridged: as §1
Assay [13] can be described thus: qHTS profiling of the MIPE4 collection as inhibitors of Plasmodium falciparum (DD2) proliferation (Rep 2) (AID 743346; call rule not given here). The following applies: P. falciparum Dd2 in erythrocytes, SYBR Green DNA, 72 h; at 28.5 µM (top of the series). The procedure, abridged: as §1
Assay [14] is described as follows: qHTS profiling of the MIPE4 collection as inhibitors of Plasmodium falciparum (HB3) proliferation (AID 743347; call rule not given here;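 also: plate controls were DMSO vehicle wells for no effect and artemisinin wells for full effect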). The conditions noted are these: P. falciparum HB3 in erythrocytes, SYBR Green DNA, 72 h; at 28.5 µM (top of the series). The method, boiled down:
as §1

Assay [15] is described as follows: qHTS assay for small molecule agonists of the antioxidant response element (ARE) signaling pathway measured by Nrf2-dependant transcriptional activity (AID 720636; active = well fitted curve in the direction sought with a large enough effect in the repeat runs; an effect the other way counts as inactive or inconclusive;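 also: HepG2 cells with an ARE-driven luciferase reporter; % of control where 0% means no effect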). The method, boiled down: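 In HepG2 cells engineered with an Nrf2-responsive luciferase gene, ARE induction was quantified as luminescence after 16 hr compound treatment at 37 C.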

T1 sequence (P35557 whole entry, looked up): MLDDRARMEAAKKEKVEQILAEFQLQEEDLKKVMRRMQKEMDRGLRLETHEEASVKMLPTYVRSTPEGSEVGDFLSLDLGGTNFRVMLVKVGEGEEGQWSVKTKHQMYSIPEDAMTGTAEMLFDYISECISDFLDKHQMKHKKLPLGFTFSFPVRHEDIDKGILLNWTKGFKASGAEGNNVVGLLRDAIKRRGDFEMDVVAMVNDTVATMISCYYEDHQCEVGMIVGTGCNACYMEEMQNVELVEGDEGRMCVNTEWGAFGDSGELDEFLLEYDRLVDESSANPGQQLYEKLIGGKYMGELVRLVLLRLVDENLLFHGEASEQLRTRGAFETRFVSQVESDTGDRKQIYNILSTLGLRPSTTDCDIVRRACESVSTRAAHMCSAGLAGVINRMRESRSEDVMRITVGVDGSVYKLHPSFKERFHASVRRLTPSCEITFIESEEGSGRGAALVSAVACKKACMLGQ
T1 sequence (Q14397 whole entry, looked up): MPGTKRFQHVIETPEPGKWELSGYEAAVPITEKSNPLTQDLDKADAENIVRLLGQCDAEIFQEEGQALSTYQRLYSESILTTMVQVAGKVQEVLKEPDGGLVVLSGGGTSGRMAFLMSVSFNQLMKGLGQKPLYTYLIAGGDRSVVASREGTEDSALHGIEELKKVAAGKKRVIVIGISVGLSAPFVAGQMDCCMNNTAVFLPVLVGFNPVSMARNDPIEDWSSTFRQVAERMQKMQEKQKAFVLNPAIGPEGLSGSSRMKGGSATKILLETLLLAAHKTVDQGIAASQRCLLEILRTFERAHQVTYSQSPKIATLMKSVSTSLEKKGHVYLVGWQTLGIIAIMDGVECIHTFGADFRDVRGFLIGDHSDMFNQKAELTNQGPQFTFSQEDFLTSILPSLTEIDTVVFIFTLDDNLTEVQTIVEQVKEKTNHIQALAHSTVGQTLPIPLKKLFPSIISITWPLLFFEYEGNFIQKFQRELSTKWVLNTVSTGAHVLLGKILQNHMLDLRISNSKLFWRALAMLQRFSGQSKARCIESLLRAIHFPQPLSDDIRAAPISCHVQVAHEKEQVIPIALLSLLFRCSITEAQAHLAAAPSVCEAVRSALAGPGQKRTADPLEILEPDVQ

Regarding `Oc1ccccc1O`, the Potency result in [1], in assay [3], in assay [4], in [5] and in assay [6] was “inactive” each time. Also, the max response in [2] was -28.6% (inactive).

In the case of `OCC1O[C@H](O)C(Cl)C(O)C1O` (some centres undefined), the Potency entry in assay [1], in [7], in assay [3], in assay [9] and in assay [5] was “inactive” in each case. Further, the result in assay [8] was inactive. Further, in [10], the max response is 14.4% (inactive).

Turning to `Cc1ccc(O)c(N=Nc2ccccc2)n1`, the Potency result in assay [1] and in [3] was “inactive” in each case. Further, in assay [8], the outcome was inactive. Besides, the results for the Potency in assay [10] and in [5] were 2510 nM (active) and 891 nM (active), respectively.

Take `CC1(C)CCC=[N+]1[O-]`: the Potency result in assay [1], in [7], in assay [3], in [5] and in assay [6] was “inactive” each time. In addition, the max response in assay [10] is 7.42% (inactive).

Regarding `CC(=O)N[C@H](C(=O)O)C(C)(C)SN=O`, the Potency result in assay [1], in assay [7], in assay [3] and in [5] was “inactive” in each case. In [8], the result was inactive. For the same compound, the max response in [10] was 7.76% (inactive).

Turning to `Oc1cc(O)cc(/C=C/c2ccc(O)c(O)c2)c1`, in assay [8], the result was inactive. The Potency result in assay [3] and in assay [9] was “inactive” each time. For the same compound, the Potency in [5] is 7940 nM (active).

As to `O=C(/C=C/c1ccc(O)cc1)c1ccc(O)cc1O`, the Potency entry in assay [1], in [7], in assay [3] and in assay [9] was “inactive” throughout. Further, the Potency in [5] is 2820 nM (active); in assay [6], 1260 nM (active).

In the case of `N[C@@H](CC(=O)O)C(=O)O`, the Potency entry in assay [1], in assay [7], in [3], in assay [9], in [5] and in assay [6] was “inactive” throughout. For the same compound, in assay [10], the max response was 20.5% (inactive).

Regarding `COC(=O)c1c(C)[nH]c(C)c1C(=O)c1ccccc1Cc1ccccc1`, the Potency result in assay [1], in assay [7], in assay [3], in assay [9] and in assay [5] was “inactive” in each case. Further, the max response in assay [10] was -0.767% (inactive).

Consider `O=C(Nc1cccc(C(=O)Nc2ccc(S(=O)(=O)O)c3cc(S(=O)(=O)O)cc(S(=O)(=O)O)c23)c1)Nc1cccc(C(=O)Nc2ccc(S(=O)(=O)O)c3cc(S(=O)(=O)O)cc(S(=O)(=O)O)c23)c1`, for which the Potency entry in [1], in assay [7], in assay [9] and in [5] was “inactive” each time. In addition, in assay [3], the Potency was 22400 nM (active). The parasite growth, % of DMSO control in assay [11] turned out to be 84.7%. This compound also had a parasite growth remaining, % of DMSO control (lower = more inhibition) in assay [12] of 91.3%. Also, the parasite growth, % of control (lower = inhibition) in assay [13] came to 111%. The growth, % of control in assay [14] was determined as 83.4%.

Consider `c1cnc2c(c1)ccc1cccnc12`, for which the Potency entry in assay [1], in [15], in assay [3], in [9], in [4] and in [5] was “inactive” in each case. Moreover, in [6], the Potency entry is “inactive”. For the same compound, the max response in assay [2] is -9.05% (inactive). In assay [8], the outcome was inactive. In [10], the Potency is 1870 nM (active).

As to `CCCCCCCCc1ccc(-c2ccc(C(=O)O)cc2)cc1`, the Potency result in assay [1], in assay [7], in assay [3], in assay [9] and in [5] was “inactive” each time. Further, the outcome in [8] was inactive. Further, in [10], the max response was 11.5% (inactive).
